Holding throughout (conditions): mRNA level, 48 h; actives raise or lower the signal
Read-out in test [1]: ABC Transporter (ABCC2), ABCC2 (gene 1244)
Kind of test: LTEA_HepaRG_ABCC2: Life Technologies and Expression Analysis (LTEA) Assay for ABC Transporter (ABCC2) using HepaRG (AID 2283464). The essentials: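 Endpoint is ABCC2 transcript level from qRT-PCR, normalized to three housekeeping genes and fitted bidirectionally relative to DMSO. Human HepaRG cells received test chemical for 48 h at up to 100 uM (8 points, half-log steps, 0.5% DMSO), duplicate wells.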

Read-out in test [2]: Broad substrate specificity ATP-binding cassette transporter ABCG2 (Homo sapiens) (UniProt Q9UNQ0)
Description: LTEA_HepaRG_ABCG2: Life Technologies and Expression Analysis (LTEA) Assay for ABC Transporter (ABCG2) using HepaRG (AID 2283465). The method, boiled down:
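HepaRG, 48 h exposure, 8-pt half-log series from 100 uM, 0.5% DMSO vehicle, duplicates. Readout: ABCG2 transcript by qRT-PCR (Fluidigm array), housekeeping-normalized; bidirectional curve fit relative to DMSO baseline.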

Read-out in test [3]: ATP-citrate lyase (ACLY), ACLY (gene 47)
Kind of test: LTEA_HepaRG_ACLY: Life Technologies and Expression Analysis (LTEA) Assay for ATP-citrate lyase (ACLY) using HepaRG (AID 2283466). The essentials: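 qRT-PCR readout of ACLY transcript after 48 h chemical treatment of HepaRG cells; expression normalized to three housekeeping genes. Eight-point half-log series, highest 100 uM, 0.5% DMSO vehicle. Gain or loss fitted against DMSO baseline.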

Read-out in test [4]: Peroxisomal acyl-coenzyme A oxidase 1 (ACOX1) gene, ACOX1 (gene 51)
Kind of test: LTEA_HepaRG_ACOX1: Life Technologies and Expression Analysis (LTEA) Assay for Peroxisomal acyl-coenzyme A oxidase 1 (ACOX1) gene using HepaRG (AID 2283467). The method, boiled down:
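HepaRG, 48 h chemical exposure, 8-pt half-log series from 100 uM top, 0.5% DMSO vehicle, duplicates. Readout: ACOX1 mRNA by Fluidigm qRT-PCR, housekeeping-normalized; bidirectional fit vs DMSO baseline.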

Read-out in test [5]: Alkaline Phosphatase, Placental (ALPP) gene, ALPP (gene 250)
Description: LTEA_HepaRG_ALPP: Life Technologies and Expression Analysis (LTEA) Assay for Alkaline Phosphatase, Placental (ALPP) gene using HepaRG (AID 2283468).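 On AC50: differentiated human HepaRG liver cells in serum-free induction medium.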 The essentials:
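ALPP transcript level, measured by qRT-PCR and normalized to three housekeeping genes (ACTB, GAPDH, POLR2A), after 48 h dosing of differentiated HepaRG in serum-free induction medium. Top concentration 100 uM with half-log dilutions (8 points, 0.5% DMSO, duplicates); bidirectional fitting relative to DMSO.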

Read-out in test [6]: Bcl-2 (BAD) gene, BAD (gene 572)
Description: LTEA_HepaRG_BAD: Life Technologies and Expression Analysis (LTEA) Assay for Bcl-2 (BAD) gene using HepaRG (AID 2283469). The method, boiled down:
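HepaRG, 48 h exposure, 8-pt half-log curve from 100 uM in 0.5% DMSO, duplicates. Readout: TaqMan qRT-PCR for BAD mRNA, housekeeping-normalised (ACTB/GAPDH/POLR2A); gain or loss fitted against DMSO baseline.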

Read-out in test [7]: Bcl-2 (BAX) gene, BAX (gene 581)
Description: LTEA_HepaRG_BAX: Life Technologies and Expression Analysis (LTEA) Assay for Bcl-2 (BAX) gene using HepaRG (AID 2283470). The essentials: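 qRT-PCR read-out of BAX mRNA, normalized to three housekeeping genes, after 48 h chemical exposure of human HepaRG cells in serum-free induction medium; eight-point half-log series, top 100 uM, 0.5% DMSO vehicle; bidirectional fit versus DMSO.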

Read-out in test [8]: adenosine kinase (ADK) gene, ADK (gene 132)
Description: LTEA_HepaRG_ADK: Life Technologies and Expression Analysis (LTEA) Assay for adenosine kinase (ADK) gene using HepaRG (AID 2283471). The essentials:
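Following 48 h exposure of HepaRG cells in 0.5% DMSO (top concentration 100 uM, duplicate wells), ADK mRNA induction or suppression was measured by qRT-PCR, normalised to ACTB/GAPDH/POLR2A, and fitted bidirectionally relative to vehicle.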

Read-out in test [9]: Alpha-fetoprotein (AFP) gene, AFP (gene 174)
Description: LTEA_HepaRG_AFP: Life Technologies and Expression Analysis (LTEA) Assay for Alpha-fetoprotein (AFP) gene using HepaRG (AID 2283472). The essentials:
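qRT-PCR (Fluidigm TaqMan) readout of AFP transcript, normalized to three housekeeping genes, fitted bidirectionally against 0.5% DMSO baseline. HepaRG cells received chemicals for 48 h in serum-free induction medium, top concentration 100 uM, half-log steps.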

Read-out in a further test: BCL2L11 (gene 10018)
Description: LTEA_HepaRG_BCL2L11: Life Technologies and Expression Analysis (LTEA) Assay for Bcl-2 (BCL2L11) gene using HepaRG (AID 2283473). The essentials:
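BCL2L11 transcript levels are measured by Fluidigm qRT-PCR, normalized to three housekeeping genes. HepaRG cultures were plated 48 h, then treated 48 h with test chemical (top 100 uM, half-log, 0.5% DMSO vehicle); curves were fitted bidirectionally against DMSO.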

Read-out in test [10]: Apolipoprotein A-V (APOA5) gene, APOA5 (gene 116519)
Description: LTEA_HepaRG_APOA5: Life Technologies and Expression Analysis (LTEA) Assay for Apolipoprotein A-V (APOA5) gene using HepaRG (AID 2283474). The method, boiled down:
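APOA5 transcript levels were quantified by qRT-PCR, normalized to three housekeeping genes, after 48 h chemical treatment of HepaRG cells (8 points, 100 uM maximum, half-log steps, 0.5% DMSO). Curves fitted in both directions against vehicle.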

Read-out in test [11]: Apoptosis regulator Bcl-2 (Homo sapiens) (UniProt P10415)
Kind of test: LTEA_HepaRG_BCL2: Life Technologies and Expression Analysis (LTEA) Assay for Bcl-2 gene using HepaRG (AID 2283475). The method, boiled down:
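qRT-PCR read-out (Fluidigm TaqMan) of BCL2 transcript, normalised to three housekeeping genes, after 48 h chemical exposure of HepaRG cells; 8-point half-log series, top 100 uM, 0.5% DMSO vehicle. Gain or loss of signal fitted relative to DMSO baseline.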

Read-out in test [12]: Bcl-2 (BID) gene, BID (gene 637)
Description: LTEA_HepaRG_BID: Life Technologies and Expression Analysis (LTEA) Assay for Bcl-2 (BID) gene using HepaRG (AID 2283476). The essentials:
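HepaRG, 48 h exposure, 8-pt half-log series, top 100 uM, 0.5% DMSO vehicle, duplicates. Readout: BID mRNA by TaqMan qRT-PCR; housekeeping-normalized; bidirectional curve fit vs DMSO baseline.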

Read-out in the next test: Caspase-3 (Homo sapiens) (UniProt P42574)
Kind of test: LTEA_HepaRG_CASP3: Life Technologies and Expression Analysis (LTEA) Assay for cysteine-aspartic acid protease (CASP3) using HepaRG (AID 2283477). The method, boiled down:
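Expression of CASP3 was quantified by TaqMan qRT-PCR against three housekeeping genes (ACTB, GAPDH, POLR2A), bidirectionally versus 0.5% DMSO. HepaRG cultures received compounds in duplicate, top 100 uM with half-log steps, for 48 h in serum-free induction medium.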

Read-out in test [13]: Cytochrome P450 (CYP1A2), CYP1A2 (gene 1544)
Kind of test: LTEA_HepaRG_CYP1A2: Life Technologies and Expression Analysis (LTEA) Assay for Cytochrome P450 (CYP1A2) using HepaRG (AID 2283479). The method, boiled down: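 CYP1A2 transcript measured by TaqMan qRT-PCR against three housekeeping genes after 48-hour chemical exposure of HepaRG cells. Eight-point half-log series topping at 100 uM in 0.5% DMSO, duplicates; gain or loss fitted relative to vehicle.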

Read-out in test [14]: cysteine-aspartic acid protease (CASP8), CASP8 (gene 841)
Kind of test: LTEA_HepaRG_CASP8: Life Technologies and Expression Analysis (LTEA) Assay for cysteine-aspartic acid protease (CASP8) using HepaRG (AID 2283480). The method, boiled down:
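qRT-PCR readout of CASP8 mRNA, normalized to three housekeeping genes, after 48 h chemical exposure of HepaRG cells; 8-point half-log series, top 100 uM, 0.5% DMSO vehicle. Bidirectional curve fitting against DMSO baseline.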

Read-out in test [15]: Cytochrome P450 2C19 (Homo sapiens) (UniProt P33261)
Description: LTEA_HepaRG_CYP2C19: Life Technologies and Expression Analysis (LTEA) Assay for CYP2C19 using HepaRG (AID 2283482). The method, boiled down:
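CYP2C19 transcript levels by qRT-PCR, normalized to three housekeeping genes, in HepaRG cells after 48 h chemical exposure. Eight-point half-log series topping at 100 uM, 0.5% DMSO vehicle. Increases and decreases both fitted against DMSO.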

Read-out in a further test: CYP2C8 (gene 1558)
Description: LTEA_HepaRG_CYP2C8: Life Technologies and Expression Analysis (LTEA) Assay for CYP2C8 using HepaRG (AID 2283483). The essentials:
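HepaRG (human liver line), 48 h chemical exposure, 8-pt half-log series from 100 uM, 0.5% DMSO vehicle. Readout: CYP2C8 transcript by qRT-PCR, housekeeping-normalized. Bidirectional fit vs DMSO baseline.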

Read-out in test [16]: Cytochrome P450 (CYP24A1), CYP24A1 (gene 1591)
Description: LTEA_HepaRG_CYP24A1: Life Technologies and Expression Analysis (LTEA) Assay for Cytochrome P450 (CYP24A1) using HepaRG (AID 2283478). The essentials:
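mRNA of CYP24A1 quantified by TaqMan qRT-PCR (ACTB/GAPDH/POLR2A normalization) after 48 h chemical exposure of HepaRG cells, top concentration 100 uM, half-log steps, 0.5% DMSO vehicle, duplicates. Curves fitted bidirectionally against DMSO baseline.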

Read-out in test [17]: Cytochrome P450 (CYP2B6), CYP2B6 (gene 1555)
Description: LTEA_HepaRG_CYP2B6: Life Technologies and Expression Analysis (LTEA) Assay for Cytochrome P450 (CYP2B6) using HepaRG (AID 2283481). The method, boiled down: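 CYP2B6 transcript level quantified by qRT-PCR against three housekeeping genes, fitted bidirectionally relative to DMSO. HepaRG cultures received chemicals for 48 h, 8-point half-log series from 100 uM in 0.5% DMSO, duplicate wells, serum-free induction medium.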

This is an account of results in PubChem BioAssay (EPA / NIEHS).

The AC50 is the concentration giving half of the maximal activity seen.

Calls of active or inactive are those of the source. How the source made its calls: active means hit-call score of the fitted dose curve at least 0.9, where 1 is the maximum; inactive means score below 0.9.

Sequence of Broad substrate specificity ATP-binding cassette transporter ABCG2 (Homo sapiens) (Q9UNQ0 whole entry, looked up): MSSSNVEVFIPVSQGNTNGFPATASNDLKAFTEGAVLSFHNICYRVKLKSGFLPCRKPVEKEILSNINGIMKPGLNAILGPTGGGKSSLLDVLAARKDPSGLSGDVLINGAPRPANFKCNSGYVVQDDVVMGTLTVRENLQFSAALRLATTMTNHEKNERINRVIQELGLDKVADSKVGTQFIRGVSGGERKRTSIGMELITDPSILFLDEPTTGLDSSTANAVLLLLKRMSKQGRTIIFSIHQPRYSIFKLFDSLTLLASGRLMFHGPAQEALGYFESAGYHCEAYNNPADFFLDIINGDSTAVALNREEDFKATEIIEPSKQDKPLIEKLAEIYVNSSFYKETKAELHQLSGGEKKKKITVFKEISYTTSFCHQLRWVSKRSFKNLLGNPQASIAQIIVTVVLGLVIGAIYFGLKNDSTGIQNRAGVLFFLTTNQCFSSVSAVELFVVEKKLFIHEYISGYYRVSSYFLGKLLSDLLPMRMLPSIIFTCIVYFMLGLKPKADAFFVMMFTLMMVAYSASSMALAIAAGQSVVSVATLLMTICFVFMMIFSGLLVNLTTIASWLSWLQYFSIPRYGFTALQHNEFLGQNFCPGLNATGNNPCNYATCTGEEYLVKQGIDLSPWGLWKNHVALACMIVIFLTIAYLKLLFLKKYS
Sequence of Caspase-3 (Homo sapiens) (P42574 whole entry, looked up): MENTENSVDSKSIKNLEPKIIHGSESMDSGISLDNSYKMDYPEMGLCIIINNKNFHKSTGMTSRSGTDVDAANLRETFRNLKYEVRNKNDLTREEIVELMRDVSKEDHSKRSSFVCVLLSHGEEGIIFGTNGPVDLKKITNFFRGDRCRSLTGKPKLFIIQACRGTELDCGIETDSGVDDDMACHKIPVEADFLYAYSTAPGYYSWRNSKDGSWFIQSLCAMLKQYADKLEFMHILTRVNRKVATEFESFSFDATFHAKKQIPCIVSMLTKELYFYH
Sequence of Cytochrome P450 2C19 (Homo sapiens) (P33261 whole entry, looked up): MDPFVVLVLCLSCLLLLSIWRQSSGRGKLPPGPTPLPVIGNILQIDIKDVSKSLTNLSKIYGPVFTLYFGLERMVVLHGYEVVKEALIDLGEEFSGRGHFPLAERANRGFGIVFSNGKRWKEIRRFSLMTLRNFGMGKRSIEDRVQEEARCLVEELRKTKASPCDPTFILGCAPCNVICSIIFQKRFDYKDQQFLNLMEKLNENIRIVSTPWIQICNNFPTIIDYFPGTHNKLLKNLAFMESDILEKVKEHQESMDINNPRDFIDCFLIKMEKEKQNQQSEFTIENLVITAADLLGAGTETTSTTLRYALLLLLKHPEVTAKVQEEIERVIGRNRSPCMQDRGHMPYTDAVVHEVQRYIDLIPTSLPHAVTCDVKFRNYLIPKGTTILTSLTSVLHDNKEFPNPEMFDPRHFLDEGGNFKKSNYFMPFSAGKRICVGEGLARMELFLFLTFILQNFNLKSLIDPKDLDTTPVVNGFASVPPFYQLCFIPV
Sequence of Apoptosis regulator Bcl-2 (Homo sapiens) (P10415 whole entry, looked up): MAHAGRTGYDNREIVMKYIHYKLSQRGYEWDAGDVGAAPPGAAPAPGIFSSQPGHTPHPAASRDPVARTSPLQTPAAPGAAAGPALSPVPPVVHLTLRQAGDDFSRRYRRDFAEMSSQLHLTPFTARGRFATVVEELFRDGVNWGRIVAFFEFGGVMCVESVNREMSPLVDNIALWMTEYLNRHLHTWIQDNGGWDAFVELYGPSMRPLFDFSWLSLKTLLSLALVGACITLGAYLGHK

In the case of `Brc1ccc(Oc2ccccc2)cc1`, the outcome in test [1], in test [2], in test [3], in test [4], in test [5] and in test [6] was inactive. Moreover, the call (in test [7]; in [8]; in test [9]; with BCL2L11 (gene 10018); in [10]; in test [11]) was inactive. Also, the molecule was classed as inactive (in [12]; in the test with Caspase-3 (Homo sapiens); in [13]; in test [14]; in test [15]; with CYP2C8 (gene 1558)).

With `OCCOCCO`, the result in [1], in test [2], in test [3], in [4], in [5] and in test [6] was inactive. In addition, the result (in test [7]; in [8]; in [9]; with BCL2L11 (gene 10018); in test [10]; in test [11]) was inactive. Further, the molecule was called inactive (in test [12]; in the test with Caspase-3 (Homo sapiens); in [13]; in [14]; in [15]; in the test with CYP2C8 (gene 1558)).

In the case of `CCOC(=O)[C@]1(c2ccccc2)Oc2ccccc2[C@@H]1N`, the half-maximal activity concentration (AC50) in test [1] is 82.2 µM (active); in test [2], 50 µM (active); in test [4], 87.5 µM (active); in [5] it was 50 µM (active); in test [7], 75.7 µM (active); in test [10], 83.3 µM (active). Further, the half-maximal activity concentration (AC50) in [11] was 88.7 µM (active); in test [13], 15.8 µM (active); in [17] it was 81.9 µM (active); in [15] it was 78.2 µM (active). Moreover, the call (in test [3]; in [6]; in [8]; in [9]; with BCL2L11 (gene 10018); in [12]) was inactive. Moreover, the molecule was called inactive (in the test with Caspase-3 (Homo sapiens); in test [16]; in [14]; with CYP2C8 (gene 1558)).
